A selection: hits, their analogues and other compounds. The true share with any hit is near 19%.
HT1080NT lethal: kills 2HG-producing HT-1080-NT fibrosarcoma cells. HT-1080-NT fibrosarcoma viability, CellTiter-Glo ATP luminescence, 48 h. Potency, µM (titrated, usually from 46.1 µM), for the others: at the top dose activity, negative = less viability, usual class: cytotoxic. actives 1.6% (n = 360,000);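 also: NT is the 2HG producing partner of a matched IDH1 knockdown line; potency is read from the fitted curve at half-maximal effect; 0% = DMSO-treated cells and -100% = media-only wells without cells; nearly all actives have a fitted effect of over 55% in size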
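HT-1080-NT; 750 cells/well; 5% FBS RPMI; 48 h compound, 37 degrees C; CellTiter-Glo luminescence; curve fitting and curve-class assignment.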
HT1080 IDH1KD tx: HT-1080 IDH1 knockdown cell toxicity (counter line); HT-1080 IDH1 knockdown viability, ATP luminescence, 48 h; Potency, µM (doses to about 46.1 µM), for the others: at the top dose activity, negative = toxicity, hits mostly cytotoxic; actives 2% (n = 360,000); AID 686971;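 also: potency is read from the fitted curve at half-maximal effect; 0% = DMSO wells and -100% = cell-free medium wells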
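Viability of IDH1-knockdown HT-1080 fibrosarcoma cells was assessed by CellTiter-Glo after 48 h at 37 °C with titrated compound; concentration-effect curves were classified by fit quality and response size.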
IL-1B inflam inh: inflammasome signaling inhibition, IL-1 beta readout; THP-1 LPS/ATP IL-1B secretion, AlphaLISA, 16 h; hits give low values; activity change, % at 57.5 µM; actives 4.7% (n = 360,000); in the data active = activity change below about -50%; inconclusive = mostly about -30% to -49%
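THP-1 cells pretreated 1 hr with compounds (up to 57.5 uM final), then stimulated with LPS (250 ng/mL final) plus ATP (1.25 mM final); secreted IL-1B measured by AlphaLISA after 16 hr, decreased signal indicating inhibition.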
TDP1 cell CPT: growth inhibition of DT40 Tdp1-/-;hTDP1 cells with camptothecin (screen for TDP1 inhibitors). chicken DT40 Tdp1-/-;hTDP1 cells + 20 nM CPT, ATP luminescence, 48 h. Potency, µM (series often up to 46.2 µM), for inactives: at the highest dose activity change, negative = growth inhibition, actives largely listed as inhibitors. actives 12% (n = 420,000). AID 686979; also: potency is read from the fitted curve at half-maximal effect; nearly all actives have a fitted effect of over 55% in size
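Chicken DT40 Tdp1-/- cells complemented with human TDP1, 400 cells/well, exposed to compounds plus 20 nM camptothecin for at least 48 h at 37 C; viability read as ATP content by CellTiter-Glo luminescence.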
DT40 TDP1 no CPT: qHTS for Inhibitors of human tyrosyl-DNA phosphodiesterase 1 (TDP1): qHTS in cells in absence of CPT; DT40 Tdp1-/- hTDP1 cells, no CPT, ATP luminescence, 48 h; Potency, µM (titrated, usually from 46.2 µM), without a hit: top-dose activity change, negative = growth inhibition, most hits filed as inhibitors; actives 15% (n = 420,000); AID 686978, 2013; also: potency is read from the fitted curve at half-maximal effect; nearly all actives have a fitted effect of over 55% in size
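Camptothecin absent (DMSO only). Human TDP1-complemented DT40 knockout cells, 400 cells/well, 37 °C for minimum 48 hr; ATP measured via CellTiter-Glo, 30 min dark incubation, luminescence.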
ELG1 DNA repair: inhibitors of ELG1-dependent DNA repair in HEK293T cells | HEK293T ELG1-luciferase reporter, luminescence, 16 h; DNA damage induced by 5-fluorouridine | Potency, µM (series often up to 46.1 µM), without a hit: at the highest dose activity change, negative = inhibition, hits mostly inhibitors | actives 2.3% (n = 330,000) | AID 504467; also: potency is read from the fitted curve at half-maximal effect; nearly all actives have a fitted effect of over 55% in size
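Step one: seed 2,000 cells per well. Step two: pin-transfer compound or DMSO alongside 5-fluorouridine. Step three: incubate 16 hr, 37 °C, 5% CO2. Step four: add ONE-Glo, wait 30 min, read luminescence.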
An asterisk follows results filed as active; ? = inconclusive; . = no result given; [ ] = dose if it differs, or a comment. Unless noted, calls follow the shape of the dose curve; as a rule, active = well fitted curve in the direction sought with a large enough effect; inconclusive = small, poorly fitted or top-dose-only effect, or another doubt; inactive = no such curve, though single readings can be large; an effect the other way counts as inactive or inconclusive. Unless noted, % is scaled to controls: 0 for no effect and ±100 for the full control effect.

SMILES | HT1080NT lethal | HT1080 IDH1KD tx | IL-1B inflam inh | TDP1 cell CPT | DT40 TDP1 no CPT | ELG1 DNA repair
O=C(CSc1nnc(-c2ccccn2)o1)Nc1ccc(F)cc1 | 1% | 11% | -23 | -21% | 12% | ?
COc1ccc2c(c1)c1c3n2CCN(C)C3=NCC1 | -1% | -5% | -11 | -2% | ? | 3%
Cn1cccc1C(=O)N1CCC2(CC1)CN(C(=O)Nc1cccc(F)c1)C2 | . | . | . | -10% | ? | .
COc1ccc(OC)c(S(=O)(=O)n2ccc(C)n2)c1 | 27% | 21% | 6 | -30% | ? | 7%
O=C(Nc1ccc(F)c(Cl)c1)c1cc(C2CCCCN2C(=O)c2cccs2)on1 (configuration not stated) | -21% | -9% | -15 | 16µM* | 7.3µM* | .
CCC(C)(C)n1nnnc1C(c1cccc(C#N)c1)N1CCN(c2cccc(C)c2C)CC1 (configuration not stated) | 1% | 9%[9.24 µM] | -6 | ? | 16µM* | -4%
Cc1cc(C)c(NC(=O)Cn2nnc3sc4c(c3c2=O)CCC(C(C)(C)C)C4)c(C)c1 (configuration not stated) | . | . | . | 15µM* | 21µM* | .
Cc1ccc(S(=O)(=O)N2C[C@H]3n4c(=O)ccc(=O)n4C[C@H](OC(=O)NCc4ccco4)[C@@]3(O)C2)cc1 | -9% | -16% | -54* | ? | ? | .
O=C(c1cc2sccc2n1Cc1ccc(F)cc1)N1CCCc2ccccc21 | -12% | -25% | ? | ? | 23µM* | -30%
CCOc1ccc(CCn2c3c(c(=O)[nH]c2=O)C(NC(=O)c2ccccc2)(C(F)(F)F)C(=O)N3)cc1OCC (configuration not stated) | . | . | . | -6% | 1% | .
Cc1ccc(NC(=O)COC(=O)Cn2cnc3c2c(=O)n(C)c(=O)n3C)c(Cl)c1 | 24% | 21% | -4 | 1% | -21% | ?
CCOC(=O)c1c(C)n(CC(O)CN(C)C)c2cc(Br)c(OC)cc12 (configuration not stated) | 0% | -12% | -79* | 22% | ? | 11%
Cc1nc(SCC(=O)c2cc(C)n(C3CC3)c2C)c2ccccc2n1 | 5% | 2% | 8 | 8.2µM* | 7.3µM* | .
COc1ccc(CN(C(=O)c2ccco2)c2ccccc2)cc1 | 0% | 0% | -19 | ? | ? | -9%
COc1ccc2c(c1)C(=O)[C@@H](O)[C@H](c1ccc(OC)c(Br)c1)O2 | -24% | -27% | 22 | 21µM* | ? | ?
Cc1ccc(-n2nc3c(N4CCC(C(=O)N5CCC(C)CC5)CC4)nnc(C)c3c2C)cc1 | . | . | . | -27% | -21% | .
COc1ccc(/C=N\Nc2ncc(F)c(N3CCOCC3)n2)cc1OC | -5% | -1% | -28 | -26% | ? | 18µM*
COCCn1c(=S)[nH]c2cc(C(=O)N3CCC(C(N)=O)(N4CCCCC4)CC3)ccc2c1=O | 12% | -4% | 13 | -1% | 7% | -2%
CCCS(=O)(=O)c1c(S(=O)(=O)CCC)c2cc(-c3ccncc3)ccn2c1C(=O)OC | -19% | -13% | -69* | ? | ? | ?
Cc1ccc(CNC(=O)CCC(=O)N2CC3CCCN3c3ccccc32)cc1 (configuration not stated) | . | . | . | 5.2µM* | 18µM* | .
N#CCSc1nc2c(cc1C#N)CCCC2 | 11% | 19% | 17 | -17% | ? | ?
Cc1ccc(S(=O)(=O)N2CCCC(c3nc4c(nnn4Cc4ccc(OC(F)(F)F)cc4)c(=O)[nH]3)C2)cc1 (configuration not stated) | . | . | . | -6% | -13% | .
COc1ccc(CN2C(=O)c3ccccc3C2c2nnnn2-c2c(C)cccc2C)cc1OC (configuration not stated) | -6% | 8% | -12 | ? | ? | .
O=C(CNC(=O)c1ccc(Br)cc1)c1ccccc1 | -7% | -2% | -65* | -8% | 5% | ?
Cc1ccccc1CN1CCCOCCS1(=O)=O | 14% | 10% | -1 | -2% | ? | -2%
SMILES | HT1080NT lethal | HT1080 IDH1KD tx | IL-1B inflam inh | TDP1 cell CPT | DT40 TDP1 no CPT | ELG1 DNA repair
CN(C)CCCN(C(=O)c1ccc(S(=O)(=O)N2CCc3ccccc32)cc1)c1nc2ccc(F)cc2s1 | -8% | ? | -81* | ? | ? | 24%
CCN(c1ccc(C(=O)CN2C(=O)NC3(CCOc4ccccc43)C2=O)cc1)S(C)(=O)=O (configuration not stated) | -16% | 0% | 28 | ? | ? | -10%
CCCCOC(=O)c1ccc(NC(=O)C(=O)NCCN(C)C)cc1 | -7% | -1% | -14 | ? | 21µM* | 2%
CCCCCCn1c(NCC)nc2c1c(=O)n(C)c(=O)n2C | -23% | -18% | -7 | 6.5µM* | 2.6µM* | 5.8µM*
Cc1nc(SCC(=O)OC(C)(C)C)c2c3c(sc2n1)CCCC3 | . | . | . | -24% | ? | .
COc1ccc(S(=O)(=O)N2c3ccccc3NC(=O)CC2C)cc1 (configuration not stated) | -2% | -3% | 8 | -11% | 4% | -12%
O=C(Cc1ccccc1[N+](=O)[O-])N1CCN(c2ccc(F)cc2)CC1 | 6% | -1% | 12 | -28% | -21% | 0%
CCOc1ccc(C(=O)Nc2ccc3nc(Nc4cccc(C(F)(F)F)c4)cc(C)c3c2)cc1OCC | . | . | . | 18µM* | 5.2µM* | .
O=C1CCCc2c1ccc1ccccc21 | 1% | 1% | -5 | 19% | -3% | .
CC(C)c1nn2c(=O)cc(COC(=O)CNC(=O)c3ccccc3)nc2s1 | . | . | . | -23% | -13% | .
Cc1cccc(Cn2ncc(Cl)c(Cl)c2=O)c1 | 13µM* | 7.1µM* | -102* | 12µM* | 9.2µM* | ?
CCOC(=O)C1=CCN(S(=O)(=O)c2ccccc2C)C1c1cccc(Cl)c1 (configuration not stated) | -18% | ? | 12 | ? | ? | .
COc1ccc(/C=N/NC(=O)CCn2cnc(-c3ccccc3)c2-c2ccccc2)cc1 | 3.3µM* | 3.3µM* | 0 | 1.6µM* | 0.65µM* | ?
CC(=O)c1ccc(OC(=O)Oc2ccc(C(C)=O)cc2)cc1 | -1% | 0% | 2 | -24% | -26% | .

Screening data from PubChem BioAssay.
